# Measured values published in PubChem BioAssay (EPA / NIEHS).
# Calls of active or inactive are those of the source. The calls were made as follows: active = hit-call score of the fitted dose curve at least 0.9, where 1 is the maximum; inactive = score below 0.9.
# Target: Hypoxia-inducible factor 1-alpha (Homo sapiens) (UniProt Q16665)
# Assay: ATG_HIF1a_CIS: Attagene CIS-FACTORIAL HepG2 Assay for human Hypoxia Inducible Factor 1 (HIF1A) (AID 2282951)
# Conditions: HepG2 Attagene cis-factorial HIF1a reporter transcription; actives raise or lower the signal
# How it was run: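 Activity is fitted in both directions relative to DMSO. Reporter transcripts are read by RT-PCR, fluorescent primer extension and capillary electrophoresis after 24 h chemical treatment. The cells are HepG2 carrying transiently transfected cis-element-driven reporter units responding to endogenous factors.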
# Hypoxia-inducible factor 1-alpha (Homo sapiens), sequence (Q16665 whole entry, looked up): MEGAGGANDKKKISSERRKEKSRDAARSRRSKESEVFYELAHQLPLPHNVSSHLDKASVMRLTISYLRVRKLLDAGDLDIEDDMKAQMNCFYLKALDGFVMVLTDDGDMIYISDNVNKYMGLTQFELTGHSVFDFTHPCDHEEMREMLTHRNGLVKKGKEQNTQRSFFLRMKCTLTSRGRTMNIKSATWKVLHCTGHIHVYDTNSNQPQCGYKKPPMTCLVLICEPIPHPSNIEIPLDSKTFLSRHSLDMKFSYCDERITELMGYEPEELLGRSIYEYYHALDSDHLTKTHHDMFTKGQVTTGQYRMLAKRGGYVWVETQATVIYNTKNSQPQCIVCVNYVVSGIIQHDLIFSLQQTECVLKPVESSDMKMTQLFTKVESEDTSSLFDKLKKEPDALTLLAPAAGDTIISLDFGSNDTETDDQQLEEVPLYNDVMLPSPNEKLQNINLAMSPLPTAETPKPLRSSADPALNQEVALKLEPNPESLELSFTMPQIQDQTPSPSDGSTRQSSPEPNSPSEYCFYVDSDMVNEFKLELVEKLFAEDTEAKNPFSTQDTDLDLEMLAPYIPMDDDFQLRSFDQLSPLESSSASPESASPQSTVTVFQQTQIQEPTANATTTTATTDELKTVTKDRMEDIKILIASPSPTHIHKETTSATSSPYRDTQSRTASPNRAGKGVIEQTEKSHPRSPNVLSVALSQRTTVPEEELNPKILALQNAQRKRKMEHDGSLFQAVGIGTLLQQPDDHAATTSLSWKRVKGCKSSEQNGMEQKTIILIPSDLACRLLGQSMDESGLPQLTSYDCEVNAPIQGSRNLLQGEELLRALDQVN
SMILES,AC50,outcome
CCc1c(C(=O)NN2CCCCC2)nn(-c2ccc(Cl)cc2Cl)c1-c1ccc(Br)cc1,0.387 µM (active),–
COc1cc(S(=O)(=O)O)c(C)cc1N=Nc1c(O)ccc2cc(S(=O)(=O)O)ccc12,5.78 µM (active),–
CN1CCN(Cc2cc(-c3ccc4[nH]c(=O)oc4c3)co2)[C@@H](c2ccc(F)cc2)C1,6.55 µM (active),–
CCCCc1ccc2c(n1)[C@@H](c1ccc(OC)cc1C[C@H](C)C(=O)O)[C@H](C(=O)O)[C@H]2c1ccc2c(c1)OCO2,–,inactive
O=C(O)CCCCC(=O)O,–,inactive
CC(CO)OC(C)CO (configuration not stated) (tested in a mixture with another compound),4.72 µM (active),–
COCCOCCOC,–,inactive
O=C(O)Cc1ccccc1Nc1c(Cl)cccc1Cl,–,inactive
Cc1ccccc1Cl,–,inactive
NC(=O)Cn1c(=O)cc(CCN2CCN(c3nccc4sccc34)CC2)c2ccc(F)cc21,61.4 µM (active),–
Cc1nc(-c2ccc3c(c2)CCN(CCC2CCC(NC(=O)/C=C/c4ccc(F)cc4)CC2)CC3)no1 (configuration not stated),–,inactive
COc1cc(/C=C/C(=O)CC(=O)/C=C/c2ccc(O)c(OC)c2)ccc1O,–,inactive
CN[C@H]1CC[C@@H](c2ccc(Cl)c(Cl)c2)c2ccc(S(N)(=O)=O)cc21,–,inactive

# Target: Hepatocyte nuclear factor 6 (Homo sapiens) (UniProt Q9UBC0)
# Sequence (Q9UBC0 whole entry, looked up): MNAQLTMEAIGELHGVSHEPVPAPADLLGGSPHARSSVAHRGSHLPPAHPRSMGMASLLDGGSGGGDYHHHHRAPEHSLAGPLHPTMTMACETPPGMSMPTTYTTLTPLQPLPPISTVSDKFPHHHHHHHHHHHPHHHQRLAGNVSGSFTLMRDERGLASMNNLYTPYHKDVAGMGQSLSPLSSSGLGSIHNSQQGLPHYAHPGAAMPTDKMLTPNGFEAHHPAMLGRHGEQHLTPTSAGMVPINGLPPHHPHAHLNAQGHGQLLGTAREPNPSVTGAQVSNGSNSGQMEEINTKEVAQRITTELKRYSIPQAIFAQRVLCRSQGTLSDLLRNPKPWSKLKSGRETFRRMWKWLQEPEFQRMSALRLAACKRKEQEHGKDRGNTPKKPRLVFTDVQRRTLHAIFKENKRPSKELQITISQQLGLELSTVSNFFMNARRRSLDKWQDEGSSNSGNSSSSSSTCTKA
# Assay: ATG_HNF6_CIS: Attagene CIS-FACTORIAL HepG2 Assay for human Hepatocyte Nuclear Factor 6 (HNF6) (AID 2282952)
# Conditions: HepG2 Attagene cis-factorial HNF6 reporter transcription; actives raise or lower the signal
# How it was run: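 HepG2 cells transiently transfected with cis-element-driven multiplexed reporter units measuring endogenous transcription factor activity. After 24 h exposure, reporter mRNA quantified by RT-PCR, FAM-labelled fragments and capillary electrophoresis; bidirectional fitting versus DMSO.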
SMILES,outcome,AC50
Cc1c(C(=O)O)c(O)cc2c1C(=O)c1c(O)c([C@@H]3O[C@H](CO)[C@@H](O)[C@H](O)[C@H]3O)c(O)c(O)c1C2=O,inactive,–
Cc1cc(NC(=O)C(=O)O)cc(C)c1Oc1ccc(O)c2c1CCC2,inactive,–
CCCCCCCCCCO,inactive,–
CCc1c(C(=O)NN2CCCCC2)nn(-c2ccc(Cl)cc2Cl)c1-c1ccc(Br)cc1,inactive,–
COc1cc(S(=O)(=O)O)c(C)cc1N=Nc1c(O)ccc2cc(S(=O)(=O)O)ccc12,inactive,–
CCOC(=O)C(C)(C)Oc1ccc(Cl)cc1,inactive,–
CN1CCN(Cc2cc(-c3ccc4[nH]c(=O)oc4c3)co2)[C@@H](c2ccc(F)cc2)C1,inactive,–
FC(F)(F)C(F)(F)C(F)(F)C(F)(F)C(F)(F)C(F)(F)CCI,inactive,–
CNC(=O)[C@H]1O[C@@H](n2cnc3c(NCc4cc(Cl)ccc4OCc4cc(C)no4)ncnc32)[C@H](O)[C@@H]1N,inactive,–
CCCCc1ccc2c(n1)[C@@H](c1ccc(OC)cc1C[C@H](C)C(=O)O)[C@H](C(=O)O)[C@H]2c1ccc2c(c1)OCO2,inactive,–
O=C(O)CCCCC(=O)O,inactive,–
CCCCCCCCCCCC(=O)OC,inactive,–
Cc1ccc(Cl)cc1,inactive,–
CC(CO)OC(C)CO (configuration not stated) (tested in a mixture with another compound),inactive,–
COCCOCCOC,inactive,–
CC(=O)OCCOCCOCCOC(C)=O,inactive,–
COc1cc(-c2nc(NC(=O)c3cc4cc(C)cc(C)c4n3CC(=O)O)sc2CCC2CCCCC2)c(OC)cc1Cl,inactive,–
O=C(O)Cc1ccccc1Nc1c(Cl)cccc1Cl,inactive,–
Cc1ccccc1Cl,inactive,–
Cc1nc(C)nc(N2C[C@@H](C)N(c3ccnc([C@@H](C)O)n3)[C@@H](C)C2)n1,inactive,–
NS(=O)(=O)c1cc2c(cc1Cl)NCNS2(=O)=O,inactive,–
NC(=O)Cn1c(=O)cc(CCN2CCN(c3nccc4sccc34)CC2)c2ccc(F)cc21,inactive,–
Cc1cc(=O)[nH]c(=S)[nH]1,inactive,–
CCCCN(CCCC)CCCC,inactive,–
Cc1nc(-c2ccc3c(c2)CCN(CCC2CCC(NC(=O)/C=C/c4ccc(F)cc4)CC2)CC3)no1 (configuration not stated),inactive,–
COc1cc(/C=C/C(=O)CC(=O)/C=C/c2ccc(O)c(OC)c2)ccc1O,–,47.4 µM (active)
O=c1[nH]cc(F)c(=O)[nH]1,inactive,–
CN[C@H]1CC[C@@H](c2ccc(Cl)c(Cl)c2)c2ccc(S(N)(=O)=O)cc21,inactive,–
Nc1nc(N)c2nc(CNc3ccc(C(=O)N[C@@H](CCC(=O)O)C(=O)O)cc3)cnc2n1,inactive,–

# Target: Heat shock factor protein 1 (Homo sapiens) (UniProt Q00613)
# Sequence (Q00613 whole entry, looked up): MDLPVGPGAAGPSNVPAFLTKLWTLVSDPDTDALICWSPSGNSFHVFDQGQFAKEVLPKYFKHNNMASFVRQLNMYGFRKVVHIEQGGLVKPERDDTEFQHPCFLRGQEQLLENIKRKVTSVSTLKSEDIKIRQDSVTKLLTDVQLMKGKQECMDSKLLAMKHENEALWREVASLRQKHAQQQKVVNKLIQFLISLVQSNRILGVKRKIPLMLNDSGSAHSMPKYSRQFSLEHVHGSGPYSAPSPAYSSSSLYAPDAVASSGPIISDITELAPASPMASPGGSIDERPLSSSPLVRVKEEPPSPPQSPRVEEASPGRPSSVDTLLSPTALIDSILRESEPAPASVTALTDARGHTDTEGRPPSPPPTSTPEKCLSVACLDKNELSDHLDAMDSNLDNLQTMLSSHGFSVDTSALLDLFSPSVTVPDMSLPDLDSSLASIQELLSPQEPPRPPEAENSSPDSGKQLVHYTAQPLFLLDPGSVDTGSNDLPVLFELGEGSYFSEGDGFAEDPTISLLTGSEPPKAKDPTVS
# Assay: ATG_HSE_CIS: Attagene CIS-FACTORIAL HepG2 Assay for human Heat Shock Transcription Factor 1 (HSE) (AID 2282953)
# Conditions: HepG2 HSE cis-reporter, Attagene RNA transcription; actives raise or lower the signal
# How it was run: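 After a 24 h incubation with test chemical, transfected HepG2 cells were harvested for RNA; reporter transcripts were measured by RT-PCR and capillary electrophoresis. Values reflect gain or loss of signal relative to DMSO.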
SMILES,outcome,AC50
Cc1cc(NC(=O)C(=O)O)cc(C)c1Oc1ccc(O)c2c1CCC2,inactive,–
CCCCCCCCCCO,inactive,–
CCc1c(C(=O)NN2CCCCC2)nn(-c2ccc(Cl)cc2Cl)c1-c1ccc(Br)cc1,inactive,–
COc1cc(S(=O)(=O)O)c(C)cc1N=Nc1c(O)ccc2cc(S(=O)(=O)O)ccc12,inactive,–
CCOC(=O)C(C)(C)Oc1ccc(Cl)cc1,inactive,–
FC(F)(F)C(F)(F)C(F)(F)C(F)(F)C(F)(F)C(F)(F)CCI,inactive,–
CNC(=O)[C@H]1O[C@@H](n2cnc3c(NCc4cc(Cl)ccc4OCc4cc(C)no4)ncnc32)[C@H](O)[C@@H]1N,inactive,–
CCCCc1ccc2c(n1)[C@@H](c1ccc(OC)cc1C[C@H](C)C(=O)O)[C@H](C(=O)O)[C@H]2c1ccc2c(c1)OCO2,inactive,–
CCCCCCCCCCCC(=O)OC,inactive,–
Cc1ccc(Cl)cc1,inactive,–
CC(CO)OC(C)CO (configuration not stated) (tested in a mixture with another compound),inactive,–
COCCOCCOC,inactive,–
CC(=O)OCCOCCOCCOC(C)=O,inactive,–
COc1cc(-c2nc(NC(=O)c3cc4cc(C)cc(C)c4n3CC(=O)O)sc2CCC2CCCCC2)c(OC)cc1Cl,–,65.7 µM (active)
O=C(O)Cc1ccccc1Nc1c(Cl)cccc1Cl,inactive,–
Cc1ccccc1Cl,inactive,–
Cc1nc(C)nc(N2C[C@@H](C)N(c3ccnc([C@@H](C)O)n3)[C@@H](C)C2)n1,inactive,–
NS(=O)(=O)c1cc2c(cc1Cl)NCNS2(=O)=O,inactive,–
NC(=O)Cn1c(=O)cc(CCN2CCN(c3nccc4sccc34)CC2)c2ccc(F)cc21,inactive,–
Cc1cc(=O)[nH]c(=S)[nH]1,inactive,–
CCCCN(CCCC)CCCC,inactive,–
Cc1nc(-c2ccc3c(c2)CCN(CCC2CCC(NC(=O)/C=C/c4ccc(F)cc4)CC2)CC3)no1 (configuration not stated),inactive,–
O=c1[nH]cc(F)c(=O)[nH]1,inactive,–
CN[C@H]1CC[C@@H](c2ccc(Cl)c(Cl)c2)c2ccc(S(N)(=O)=O)cc21,inactive,–
Nc1nc(N)c2nc(CNc3ccc(C(=O)N[C@@H](CCC(=O)O)C(=O)O)cc3)cnc2n1,inactive,–
